Potency and affinity values are given separately. Results filed as inconclusive are left out. A number with no mark means an inactive call. How the calls were made is not given here.
biological target: DNA topoisomerase I (Yersinia pestis CO92) (UniProt A0A2S9PM60); experiment: Y. pestis Topo-I inhibitors, cleavage product readout, dose response, biochemical, Y. pestis CO92, cherry-pick (AID 588525); conditions: purified Y. pestis Topo-I, plate reader; series mostly up to 38 µM; activity (cleavage complex accumulation): at the top concentration
Sequence (A0A2S9PM60 1-871): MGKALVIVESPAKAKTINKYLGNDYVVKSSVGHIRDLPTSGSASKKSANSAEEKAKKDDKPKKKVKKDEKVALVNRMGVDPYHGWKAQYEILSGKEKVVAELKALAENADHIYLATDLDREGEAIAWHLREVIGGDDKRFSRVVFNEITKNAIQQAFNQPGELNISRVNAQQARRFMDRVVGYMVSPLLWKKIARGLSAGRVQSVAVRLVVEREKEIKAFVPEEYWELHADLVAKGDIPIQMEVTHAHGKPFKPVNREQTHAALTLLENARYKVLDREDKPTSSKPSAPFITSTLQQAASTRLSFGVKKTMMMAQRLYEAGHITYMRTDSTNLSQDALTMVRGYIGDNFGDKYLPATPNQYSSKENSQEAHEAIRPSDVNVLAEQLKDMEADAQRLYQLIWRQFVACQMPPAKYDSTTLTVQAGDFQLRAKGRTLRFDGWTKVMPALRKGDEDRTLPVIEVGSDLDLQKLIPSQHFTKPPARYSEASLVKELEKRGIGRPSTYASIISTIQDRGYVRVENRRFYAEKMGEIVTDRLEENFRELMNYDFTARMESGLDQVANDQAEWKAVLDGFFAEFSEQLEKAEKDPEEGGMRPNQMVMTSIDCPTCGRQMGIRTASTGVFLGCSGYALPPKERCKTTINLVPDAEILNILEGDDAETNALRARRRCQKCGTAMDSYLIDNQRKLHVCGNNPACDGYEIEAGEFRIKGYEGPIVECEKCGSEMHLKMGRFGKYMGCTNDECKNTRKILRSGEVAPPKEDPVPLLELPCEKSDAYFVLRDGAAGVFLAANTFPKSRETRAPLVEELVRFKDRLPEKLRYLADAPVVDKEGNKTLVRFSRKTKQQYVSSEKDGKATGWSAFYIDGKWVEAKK

Compound	activity (cleavage complex accumulation)
COc1ccc(C2CC(c3ccccc3)=NN2C(=O)COC(=O)c2cccc(S(=O)(=O)N3CCOCC3)c2)cc1 (centres undefined)	40.6% [at 10 µM]
COc1ccccc1C(=O)NCCC(=O)N1CC=C(c2ccccc2)CC1	25.7%
COC(=O)c1ccc(C2C(Oc3ccc(OC)cc3)C(=O)N2CCc2ccc(F)cc2)cc1 (centres undefined)	19.9% [at 19.5 µM]
Cc1ccccc1OCC(=O)Nc1ccccc1N1CCCCC1	37%
CCCCOC(=O)Nc1nnc(/C=C/c2ccc(OC)cc2)s1	33.7%
CSc1ccccc1NC(=O)COC(=O)c1ccccc1Cc1ccccc1	37.9%
CC1CCN(c2oc(Cc3cccc4ccccc34)nc2C#N)CC1	22.8%
O=C(Cc1ccccc1)CC(CC(=O)c1ccccc1)c1ccccc1 (centres undefined)	40.3%
O=C(NCC1(c2ccccc2)CCCC1)C1(c2ccccc2)CCCC1	18.5%
C[C@H]1CCC(=O)N([C@H](CSc2ccccc2)Cc2ccccc2)CC1	12%
CCCCCCCCN1[C@@H](CC(C)=O)c2cc(C(F)(F)F)ccc2S1(=O)=O	24.3% [at 10 µM]
O=C(COc1c(Cl)cccc1Cl)Nc1ccccc1N1CCCC1	16.1%
CCCCn1c(C)cc(C)c(S(=O)(=O)c2ccccc2C)c1=O	30.2% [at 19.5 µM]
Cc1ccc2c(Cl)c(C)c(N3CCCCC3)nc2n1	24.9% [at 10 µM]
Cc1ccc(CSc2nc3c(c(N(C)C)n2)CCCC3)cc1	9.99%
CCCCN1CC(COCc2ccccc2)Oc2cccc(F)c2S1(=O)=O (centres undefined)	28.1%
Cc1cc(NC(=O)C(C)SCC(=O)N(C)CC(=O)Nc2ccc(F)cc2)no1 (centres undefined)	16.3%
O=C(OCc1ccccc1)N1CCC2CC1c1c(Cl)cccc12 (centres undefined)	34.9%
O=C(NCCn1cc(SCc2ccccc2)c2ccccc21)c1ccccc1F	26.2% [at 5 µM]
CCCCC(CC)COC(=O)c1ccccc1C(=O)OCC(CC)CCCC (centres undefined)	20.7%
C#CCN(C[C@@H](CC(C)C)NC(=O)OC(C)(C)C)S(=O)(=O)c1ccc(Br)cc1F	15.2%
O=C(COC(=O)CCC1CCCC1)Nc1ccccc1Sc1ccccc1	34.9%
CC(=O)c1ccccc1OCc1ccc(C(=O)c2ccccc2)cc1	36.3%
CC(C)OC(=O)C(C)(C)Oc1ccc(C(=O)c2ccc(Cl)cc2)cc1	20.1%

— PubChem BioAssay AID588525 (Broad Institute, 2011)
